# Experimental data from PubChem BioAssay AID720706 (Broad Institute, 2013).
# Screen size: about 350,000 compounds; about 5,500 (1.6%) were called active.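 How the source made its calls: active means significant combined selectivity score with lowered wild-type GFP, culture density cut under 30%, mutant RFP and density less affected; inactive means any of these conditions unmet.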 Only a selection was taken, and actives are over-represented in it overall.
# Assay: reduced GFP signal of wild-type E. coli, primary screen, bacterial rRNA inhibitor project, GFP/RFP fluorescence, OD600, single point (AID 720706)
# Conditions: E. coli WT GFP vs humanized-ribosome RFP mutants, 24 h; GFP signal change (wild-type ribosome): stronger effect = lower value, DMSO median 0, no signal -100; OD600 change: measured here: OD600 growth, DMSO median 0, no signal -100; RFP signal change: measured here: RFP humanized mutant strains, DMSO median 0, no signal -100, concentration not given here
Structure (SMILES),GFP signal change (wild-type ribosome),OD600 change [%],RFP signal change [%]
CC(C)(C)C(c1nc2ccccc2[nH]1)n1c(Cc2csc3ccccc23)nc2ccccc21 (stereo unspecified),-9.17% (inactive),-4.49,9.77
Cn1cc(CCC(=O)NC2CC2)c2ccccc21,4.27% (inactive),10.1,-0.645
CCOC(=O)C1=C(c2ccccc2)NC(=S)NC1c1ccc(Cl)cc1 (stereo unspecified),-8.35% (inactive),-7.99,-0.819
CC(=O)N(C)C[C@@H]1Oc2cc(-c3cccnc3)ccc2S(=O)(=O)N([C@@H](C)CO)C[C@H]1C,0.257% (inactive),-3.4,-4.17
CC(C)NC(=O)Nc1cccc2c1O[C@@H](CN(C)C(=O)NC(C)C)[C@@H](C)CN(C)C2=O,-0.63% (inactive),-5.7,-0.789
COC(=O)C1=C(C)N(Cc2ccc(C(F)(F)F)cc2)C(=NCc2ccc(C(F)(F)F)cc2)NC1c1cccc(Cl)c1 (stereo unspecified),-29.5% (active),-8.48,10.4
C[C@@H]1CN([C@H](C)CO)C(=O)c2cc(NC(=O)C3CCCCC3)ccc2O[C@@H]1CN(C)CC1CCCCC1,0.0895% (inactive),5.96,0.317
O=C(C[C@H]1C[C@H]2c3cc(NC(=O)C4CCOCC4)ccc3O[C@H]2[C@@H](CO)O1)NCC1CC1,2.89% (inactive),8.38,-2.18
CNC[C@H]1Oc2ccccc2CC(=O)N(C)C[C@H]1C,1.46% (inactive),4.75,-1.05
CN(Cc1ccccc1)C(=O)CSc1nc2ccccc2[nH]1,-2.78% (inactive),2.36,-0.812
Cc1cc2ccccn2c1C(=O)c1cccc(F)c1,-7.7% (inactive),-19.4,-0.345
CC(C)(C)OC(=O)N1CCC(C(=O)Nc2cccc(C(=O)NCCc3ccccc3)c2)CC1,2.29% (inactive),6.05,0.0785
COC(=O)c1ccc(/C=C2/C(=O)Oc3ccccc32)cc1,5.01% (inactive),8.63,-1.53
CC1(C(=O)NCc2ccco2)Cc2c(-c3ccc4c(c3)OCO4)ccnc2O1 (stereo unspecified),10.2% (inactive),0.265,-2.19
O=C(CCc1ccc(O)cc1)NN=Cc1cc(Br)ccc1O,-37.7% (inactive),-33.3,-8.11
CC1CC2=C(CC1/C=N/NC(N)=S)C(C)(C)CCC2 (stereo unspecified),-18.2% (active),0.8,-0.09
COc1cccc(CNC(=O)[C@H]2CCCN2C(=O)[C@H]2CCCN2C(=O)c2ccc(F)cc2)c1,2.11% (inactive),11.4,-3.48
COc1ccccc1CN1[C@H](CO)[C@H](c2ccccc2)C12CN(C(=O)c1ccccn1)C2,-7.66% (inactive),-1.5,11
Cc1noc(C)c1NC(=O)N(C)C[C@@H]1Oc2ccc(NC(=O)Nc3ccc(F)cc3)cc2C(=O)N([C@H](C)CO)C[C@@H]1C,1.48% (inactive),1.88,-0.103
Cc1ccc(NC(=S)NC(NC(=O)Cc2cccc3ccccc23)C(Cl)(Cl)Cl)cc1 (stereo unspecified),2.41% (inactive),7.34,6.73
CN(C)c1ccc(/C=C/C(=O)c2ccc(O)cc2)cc1[N+](=O)[O-],-22.5% (active),-13.8,5.33
Cc1ccccc1-c1cc(C(=O)NCc2cccs2)n(CC2CC(c3cccnc3)=NO2)n1 (stereo unspecified),-17.6% (active),-10.9,5.68
